From ChEMBL document CHEMBL4513216, “Probing the Open Global Health Chemical Diversity Library for Multistage-Active Starting Points for Next-Generation Antimalarials” (ACS Infect Dis, 2020) come the findings set out here.

Hit rate of the full screen: of about 69,000 compounds, about 8,600 (12%) showed an effect of 50% or more. This is one part of a sample in which strong results are shown more often than they occur.

The subject of the test is Plasmodium berghei. In words: Screen against P. berghei liver stage (PbLuc), transformed with Luciferase, at 10uM. The class given is functional, HepG2. The following applies: tested at 10 uM.
Regarding `Cc1ccc(-c2cnnc(N3CCCC3c3nonc3C)n2)o1` (stereo unspecified), the INHIBITION was 5.67%. Regarding `Cc1nccc(C2CCCN(C(=O)c3cncnc3)C2)n1` (stereo unspecified), the INHIBITION came out at -38.3%. Regarding `CC(C)c1nc2cc(NC(=O)c3n[nH]c4c3CCC4)ccc2n1C`, the INHIBITION is recorded as 62.2%. `COc1cccc(Oc2nc(C)c(C(=O)O)s2)c1OC`: the INHIBITION is reported as 45.5%. Then `O=C1CCC[C@]2(CN(S(=O)(=O)C3CCCCC3)C[C@H]2c2cccnc2)N1`, with -11.4%; and `Cc1cccc(CN2C(=O)CC[C@@H]3[C@H]2CCN3Cc2ccc(F)cc2)n1`, with 69.5%; and `COc1c(CNC2CCc3c(Cl)cccc32)c(C)nn1C` (stereo unspecified), with 36.3%.

In the case of `C1CCC(NC2CCCN(Cc3noc(C4CC4)n3)C2)C1` (stereo unspecified), the INHIBITION is recorded as 17.3%. For the compound `CCN(CC)S(=O)(=O)NCC(O)c1c(Cl)cccc1Cl` (stereo unspecified), the INHIBITION was -20%. Then `CC(C)(C)c1cc(C[C@H]2CNCC[C@H]2CC(=O)Nc2ccccc2)no1`, with 44.4%; and `Cn1ncc2c1C(COCC1CC1)CN(Cc1ccncc1)C2` (stereo unspecified), with 22.2%. Regarding `COc1cccc(C2CC(=O)Nc3nc(N)sc32)c1OC` (stereo unspecified), the INHIBITION was 5.53%. With `Cc1cccc(C(=O)N2CCN(C(=O)Cc3ccccn3)CC2)c1C`, the INHIBITION came out at 31.8%. On to `COc1cccc2cc(CNC(=O)N3CCC(C(N)=O)CC3)oc12`, for which the INHIBITION was determined as -36.1%. Then `Cc1cc2nccc(C3CCCN(C(=O)c4cnccn4)C3)n2n1` (stereo unspecified), with 33.2%; and `CC(C)c1nc2c(n1C)CCN(Cc1cccc(OCC(N)=O)c1)C2`, with 7.08%; and `CC(=O)Nc1ccccc1Sc1nc(Br)nn1C`, with 5.58%. On to `Cc1cc(S(=O)(=O)N2C[C@H](C3CC3)[C@@H](N)C2)c(C)s1`, for which the INHIBITION was 1.71%. Then `Cc1ccccc1C(=O)NC[C@@H]1CCN(C(=O)c2cscn2)C[C@H]1O`, with 63.8%; and `CC(CNC1CCN(c2ccccn2)CC1)Oc1ccc(F)cc1` (stereo unspecified), with 65.4%; and `COCCN1CCOCC12CCN(c1cnccn1)CC2`, with 42.1%. Under `Cc1ncc2c(n1)CN(C=C1NN=C(c3occc3C)O1)CC2` stands 47.6%. Under `Cc1nn(C)c(C)c1C1COCCN1C(=O)c1ccc(Cl)o1` (stereo unspecified) stands -16%; under `CC(NCc1ccc(OCC(N)=O)cc1)c1ccc(Cl)c(Cl)c1` (stereo unspecified), -6.91%; under `COc1cccc(OC)c1C(=O)NCC(c1cccn1C)N1CCCC1` (stereo unspecified), 30%. Consider `CCCOC(=O)N1CCc2cccc(S(=O)(=O)N3CCOCC3)c2C1`, for which the INHIBITION came to 20.3%. Then `COCc1cc(O)nc(C2CCCN(Cc3ccc(OC)cc3)C2)n1` (stereo unspecified), with 61.9%; and `Cc1nc2n(n1)CC(NCc1nc(C)c(C)o1)CC2` (stereo unspecified), with -67.9%.

Consider `O=C(c1ccsc1)N1C[C@@H]2C[C@@H](c3nnc(C4CC4)o3)O[C@@H]2C1`, for which the INHIBITION is -31.6%.

With `CCNc1cc2c(nn1)CCN(C(=O)c1cc3ccccc3o1)C2`, the INHIBITION stood at 17.4%.

As to `Cc1noc(C)c1CN1CCc2cnn(C)c2C1COCC1CC1` (stereo unspecified), the INHIBITION amounted to 23.3%. Under `COCCN(C)C[C@@H]1CCC[C@@H]2CN(Cc3ccc(OC)nc3)C[C@@H]21` stands 20.1%; under `CCCc1cc(CN(C)C2CSCCSC2)n[nH]1`, 51.1%. In the case of `CC(=O)c1cccc(NC(=O)CN2CCCCC2C)c1` (stereo unspecified), the INHIBITION is 14%. Then `Cc1ccc(CCNC(=O)N2CCC(Cc3cnn(C)c3)C2)cn1` (stereo unspecified), with -3.58%; and `O=C(CCO)N1C[C@H]2CN(c3ccccc3)C(=O)[C@H]2C1`, with -73.8%; and `CCc1n[nH]c(C2CN(C(=O)c3ccc(Cl)cn3)CCO2)n1` (stereo unspecified), with 25.4%. For the compound `CN1CC(=O)N(c2cccc(F)c2)CC12CCN(S(=O)(=O)C1CC1)C2` (stereo unspecified), the INHIBITION worked out at 5.44%. Then `CC(=O)Nc1ccc(CCC2(NC(=O)C3CC3)CCCCC2)cn1`, with 59.2%; and `Cc1nc(CN2CCC3(CCN(Cc4nccn4C)CC3)C2=O)cs1`, with -11.2%. With `CC(C)NC(=O)N1CCN(CCn2cccn2)c2ncccc2C1`, the INHIBITION is 5.89%. As for `COc1ccccc1CNC(=O)CN(C)C(C)c1ccon1` (stereo unspecified), the INHIBITION was -13.6%. Then `Cn1ccnc1CN1CCC2(CC1)COCCN(c1ncccn1)C2`, with 62.3%; and `Cc1ccc(O[C@@H]2C[C@H]3CN(C(=O)c4cnccn4)CCN3C2)cc1`, with -28.8%. Under `CCNc1ncc(C(=O)NCc2csc(-c3cnccn3)n2)cn1` stands -10.5%; under `CCc1nc(CN(C)C2CCN(Cc3nnc(C4CCC4)o3)C2)no1` (stereo unspecified), 21.5%; under `Cc1ccc(NC(=O)Nc2cnc(N3CCN(C)CC3)nc2)c(Cl)c1`, 57.6%.

For the compound `CCC(=O)N1CCN(C(=O)CCn2cc(Cl)cn2)[C@H]2CS(=O)(=O)C[C@H]21`, the INHIBITION was 35.8%. With `COc1cccc2c1OCC(C(=O)NCCc1nnc(N)s1)C2` (stereo unspecified), the INHIBITION was 43.4%. Turning to `Cc1cc(N2CCC(CC(N)=O)CC2)nc(-c2ccncc2)n1`, the INHIBITION is given as 16.1%. Then `COCc1ncc(CN2CC[C@@](O)(COC)C(C)(C)C2)cn1`, with 31%; and `O=C(CS(=O)(=O)Cc1ccccc1)NC1CCCCNC1=O` (stereo unspecified), with 5.7%. Under `CNC(=O)c1cc2c(nc1NCC(C)C)CCN(C)CC2` stands 48.7%; under `COc1ccccc1OC1CN(C(=O)c2ccccc2C(C)=O)C1`, 65.7%. Then `COCCN1C[C@@H]2CN(c3cc(OC)ncn3)CCC[C@]2(C(=O)O)C1`, with 57.1%; and `CN(C)C(=O)CCC[S+]([O-])Cc1ccc(F)c(F)c1` (stereo unspecified), with 31.5%; and `OC[C@@H]1CCCN1c1ccc(-c2nc(CCc3ccccc3)no2)cn1`, with 43.9%.

For the compound `COc1cc(C)nc(N2CCN(C(=O)c3cc(C)no3)CC2)n1`, the INHIBITION stood at 19.2%. Then `CNC(=O)c1cc2c(nc1NCC1CC1)CCNCC2`, with 9.72%. For `CO[C@H]1CCN(Cc2ccoc2)C[C@@H]1Cc1ccccc1`, the INHIBITION was 41.4%. On to `CCNc1ccnc(N2Cc3cnn(Cc4ccc(F)cc4)c3C2)n1`, for which the INHIBITION amounted to 78.4%. Turning to `O=C(NC1CCCN(CCc2ccccc2)C1)c1cnccn1` (stereo unspecified), the INHIBITION was -0.29%. Then `Cc1nccn1-c1ccc(N2CCC(N[C@H](C)C(C)C)CC2)cc1`, with 43%. As to `CC(C)c1nc(-c2cc(C(=O)NCCN(C)C)c3ccccn23)cs1`, the INHIBITION amounted to -2.41%. Then `CC(NC1CCN(CCS(C)(=O)=O)CC1)c1cnn(C(C)C)c1` (stereo unspecified), with -5.22%. With `N#Cc1cccnc1N1CCC(C2CCCCCN2C(N)=O)CC1` (stereo unspecified), the INHIBITION is -5.567%. For the compound `Cc1cn(CC(=O)Nc2cc(C(C)(C)C)nn2C)cn1`, the INHIBITION came out at 16.9%. Regarding `CN1CC=C(c2noc(CCC(=O)N3CCc4ccccc43)n2)CC1`, the INHIBITION is on record as 32.5%. Then `CCc1cc(N2CCC(NC3CN4CCC3CC4)CC2)nc(N(C)C)n1` (stereo unspecified), with 62.4%. Then `Nc1nc(N2CCCCC2)ncc1C(=O)NCc1ccc(F)c(Cl)c1`, with 26.4%; and `COCc1nc(N(C)C)ncc1C(=O)Nc1cc(C)cc(C)c1`, with 35%; and `Cc1cnn(CC2CN(CC(=O)N(C)Cc3ccsc3)CCO2)c1` (stereo unspecified), with -89%. For `CC(C)CNC(=O)c1sccc1-n1cnnn1`, the INHIBITION amounted to 32.3%. Under `CCCc1nc(CN2CCOC(Cn3cccn3)C2)no1` (stereo unspecified) stands -43.5%; under `CCCN1CCN(C(=O)c2cnccn2)[C@H]2CS(=O)(=O)C[C@H]21`, 51.8%; under `C[C@@H]1CN(Cc2nc(C(N)=O)no2)CC[C@@]1(O)C1CCOCC1`, 59.1%.

With `CNC(=O)[C@@]12CCC3(CCN(S(C)(=O)=O)CC3)[C@@H]1CN(C(C)=O)C2`, the INHIBITION came out at 40.1%. Then `c1csc(CN2CC(c3nc(-c4cnccn4)no3)C2)c1`, with -12.6%; and `COc1ccc(Oc2nccc3occc23)cc1CN1CCCC1`, with -4.23%. In the case of `Cc1ncncc1C(=O)N1CCCC(n2ccnc2C)C1` (stereo unspecified), the INHIBITION stood at -20.1%. Take `O=C(CC1CCCC1)N[C@H]1CN(Cc2c[nH]cn2)C[C@@H]1C1CC1`: the INHIBITION was 45.2%. Then `COCCN1Cc2ccccc2C2(CCN(S(C)(=O)=O)CC2)C1`, with -21.1%; and `CCOc1ccccc1C(=O)NCc1nncn1C1CC1`, with 11.4%; and `Clc1cncc(N2CCCC2c2nnc3n2CCCCC3)n1` (stereo unspecified), with -22.4%. Regarding `Fc1cnc(N2CCC3(CCCN(c4nncs4)C3)C2)nc1` (stereo unspecified), the INHIBITION was 4.68%. As to `Cc1cccc(CN2C[C@@H]3COC[C@]3(CNC(=O)c3ccccc3)C2)n1`, the INHIBITION turned out to be 38.3%. Then `CSc1nnc(C2CCN(C(=O)N3CCCC3)CC2)n1C`, with 16.185%. Under `COc1cc(Br)cc(CNC2CCCNC2=O)c1O` (stereo unspecified) stands 60%; under `Cn1cnnc1SCC(=O)N1C[C@@H]2CC[C@H]1CN(Cc1cccnc1)C2`, 6.28%.

On to `Cc1nc(CN2C(=O)CCC23CCN(c2ncccc2C)CC3)cs1`, for which the INHIBITION was 37.2%.

Turning to `O=S(=O)(N1CCCC1)N1CC[C@H](c2ccccc2)[C@H]2NCCCC[C@H]21`, the INHIBITION is 52%.

In the case of `COc1ccc2c(c1)C(C(=O)NCCN1CCOC1=O)CC(=O)N2` (stereo unspecified), the INHIBITION is 34.9%.

Turning to `CCn1c(-c2ccccc2)nn(CC(=O)NCCc2c[nH]cn2)c1=O`, the INHIBITION is recorded as 31.4%.

As for `Cc1nc2cc(O)nn2c(C)c1CCC(=O)N(C)Cc1ccccc1`, the INHIBITION is on record as -24.8%.

`CCS(=O)(=O)N1CCc2ncnc(OC)c2CC1`: the INHIBITION worked out at 79.2%. With `COc1ccc(OCC(C)NS(C)(=O)=O)cc1` (stereo unspecified), the INHIBITION is on record as 0.472%. With `Cc1nc(C)n(CC2CCCN(CC(=O)Nc3cccnc3)C2)n1` (stereo unspecified), the INHIBITION turned out to be 57.2%. Then `COCC(=O)N1CCCC1c1nccnc1Nc1ncccn1` (stereo unspecified), with 7.05%; and `CC(C)c1nnc2ccc(N3CCC(C(=O)NC4CC4)CC3)nn12`, with -18.9%; and `O=C(NCCc1ccc(Cl)s1)NCc1nnc2n1CCCC2`, with 21%. Under `CCn1cnnc1CNC(=O)Cc1ccc2c(c1)OCCO2` stands 1.78%. As for `N#Cc1ccc(S(=O)(=O)NC(=O)c2csc(-c3ccco3)n2)cc1`, the INHIBITION turned out to be 54.3%. Then `CN(C)C(=O)N1Cc2nnn(C)c2C(COCc2cccnc2)C1` (stereo unspecified), with 27.6%; and `NC1(c2nc(-c3ccccc3)cc(=O)[nH]2)CCCCC1`, with -10.1%. Then `Cc1nc(CN2CCCC(c3nc(C)n4c(C)c(C)sc34)C2)co1` (stereo unspecified), with 19.6%; and `COc1cccc(S(=O)(=O)NC(=O)C2CC(c3ccccc3)=NO2)c1` (stereo unspecified), with -24.7%.
